Test results from PubChem BioAssay.
The source made the active and inactive calls.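 The calls were made as follows: active = inhibition above 20% together with a positive visual image hit; inconclusive = visual image hit but inhibition not above 20%; inactive = no visual image hit.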

Assay: inhibitors of TNFa-induced NFkB p65 translocation, primary screen, imaging, HUVEC, MLSMR starter and 10KST1 sets (AID 438);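 also: compound added about 3h40 before a 20 min TNFalpha stimulation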;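 as to inhibition: signal is the nuclear over cytoplasmic p65 intensity ratio per well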
Conditions: HUVEC TNFa-induced p65 nuclear translocation; cell count: measured here: nuclei count (cytotoxicity indicator), at 2.08 µM; inhibition: at 2 µM, stronger effect = higher value, 0% TNFa-plus-vehicle, 100% no-TNFa wells

| Structure (SMILES) | inhibition | cell count |
| --- | --- | --- |
| Cc1ccc(-c2nnn(CC(=O)NC3CC4CCC3C4)n2)cc1 (stereo not given) | -5% (inactive) | 239 |
| CCOc1cc2[nH]c(=O)n(CCCCC(=O)N3CCCCCC3)c(=O)c2cc1OCC | 2.2% (inactive) | 218 |
| Cc1ccc(C(C)C)c(OCc2nnc(SCC(=O)Nc3ncc(C)s3)n2C)c1 | 0.5% (inactive) | 663 |
| COc1cccc(-n2c(SCC(=O)OC(C)C)nnc2-c2cccnc2)c1 | -3.3% (inactive) | 402 |
| COCCn1c(SCC(=O)Nc2nnc(C)s2)nnc1-c1c[nH]c2ccccc12 | 7.1% (inactive) | 518 |
| CCOC(=O)c1[nH]cc(-c2ccccc2)c1N1CCOCC1 | -3.5% (inactive) | 398 |
| CC(C)OP(=O)(c1ccc(N(C)C)cc1)C(O)c1ccccc1F (stereo not given) | -7.2% (inactive) | 720 |
| O=C(CSc1nnc(Cn2cnc3ccccc32)o1)c1ccccc1 | 3% (inactive) | 672 |
| N#Cc1c(NC(=O)COC(=O)C2CC3C=CC2C3)oc(-c2ccccc2)c1-c1ccccc1 (stereo not given) | 18.4% (inactive) | 282 |
| O=C(NCc1ccccc1)N1CCn2c(nc3ccccc32)C1 | 2.5% (inactive) | 555 |
| CCCCn1c(SCc2cccnc2)nc2c1c(=O)n(C)c(=O)n2C | -7.2% (inactive) | 502 |
| CCOC(=O)c1[nH]c2ccccc2c1NC(=O)c1ccco1 | -8.6% (inactive) | 671 |
| CC(C(=O)NCCCN1CCOCC1)n1cccc1C(=O)c1ccccc1 (stereo not given) | 2.7% (inactive) | 572 |
| COc1ccccc1NS(=O)(=O)c1ccc(NC(=O)c2nc3ncccn3n2)cc1 | 8.8% (inactive) | 266 |
| CCCCCCC(=O)c1c(C)[nH]c(C(=O)OCC)c1C | -4.2% (inactive) | 310 |
| O=C1CS/C(=N\C(=O)N2c3ccccc3Sc3ccccc32)N1 | 8% (inactive) | 373 |
| COc1ccc2c(c1)CCc1c(C(=O)N3CCCc4ccccc43)noc1-2 | -4.5% (inactive) | 419 |
| O=C(c1ccc(Cl)cc1)N(Cc1cccs1)C1CCS(=O)(=O)C1 (stereo not given) | 0.4% (inactive) | 376 |
| c1nnc(NC2=NCCCCC2)s1 | -18.3% (inactive) | 630 |
| Cc1cncn1CCc1nc2c3ccccc3nc(=S)n2[nH]1 | 0% (inactive) | 537 |

| Structure (SMILES) | inhibition | cell count |
| --- | --- | --- |
| Cc1ccc(S(=O)(=O)Cc2ccc(C(=O)NCc3ccc4c(c3)OCO4)o2)cc1 | -1.9% (inactive) | 592 |
| Cn1cnnc1SCC(=O)Nc1sc2c(c1C#N)CCCCC2 | -29.4% (inactive) | 564 |
| O=C(O)c1[nH]nc2c1COc1ccccc1-2 | 13.1% (inactive) | 308 |
| CC1(C)CC(=O)c2cc(OCC(=O)NCCCN3CCN(c4ccccc4F)CC3)ccc2O1 | 5.8% (inactive) | 398 |
| COCCn1c(=O)[nH]c2cc(C(=O)NCCCN3CCN(c4ccc(F)cc4)CC3)ccc2c1=O | 21.3% (inactive) | 333 |
| O=C(COC(=O)C1(c2ccccc2F)CCCC1)NC1CCS(=O)(=O)C1 (stereo not given) | -6.9% (inactive) | 804 |
| COc1cc(OC)c(C(=O)Nc2ccc(N(C)C)cc2)cc1OC | 5.2% (inactive) | 369 |
| CCOC(=O)Nc1cc(OCC)c(NC(=O)C2CC2)cc1OCC | -12.9% (inactive) | 589 |
| CCOC(=O)c1sc(N2C(=O)C(O)=C(C(=O)c3ccco3)C2c2ccccc2)nc1C (stereo not given) | 2.8% (inactive) | 425 |
| O=c1oc(-c2ccco2)nc2ccccc12 | 1% (inactive) | 460 |
| COc1cccc(OC)c1C(=O)Nc1ccccc1N1CCCC1 | -3.4% (inactive) | 417 |
| Cc1ccccc1Cn1nc(C)c(NC(=O)c2noc3c2CCCC3)c1C | -1.3% (inactive) | 191 |
| Cc1ccc(C(=O)C2COC(=O)C2)cc1 (stereo not given) | 4.9% (inactive) | 333 |
| COc1ccc(S(=O)(=O)n2ccnc2)c2cccnc12 | -21.1% (inactive) | 442 |
| CCOC(=O)c1ccc(-c2c(C(=O)OCC)oc3cc(O)c(CC)cc3c2=O)o1 | 6.9% (inactive) | 676 |
| COc1cc(NC(=O)c2cc(OC)c(OC)c(OC)c2)c(OC)cc1NC(=O)CN1CCCCC1 | -11.1% (inactive) | 700 |
| CCCCC(CC)C(=O)Nc1ccc(Cl)cn1 (stereo not given) | 8.5% (inactive) | 461 |
| O=C(/C=N/O)Nc1cccnc1 | -10.2% (inactive) | 351 |
| c1ccc2c(c1)Cn1c-2nc2ccccc21 | -28.4% (inactive) | 700 |
| O=c1cc(COn2nnc3ccc(C(F)(F)F)cc32)nc2sccn12 | -22% (inactive) | 379 |
